Inconclusive results are not listed. Calls of active or inactive are those of the source. Rule for the calls, unless noted: active = hit-call score of the fitted dose curve at least 0.9, where 1 is the maximum; inconclusive = response in the unintended direction; inactive = score below 0.9.
Legend:
[1] = TOX21_p53_BLA_p2_viability: Viability Assessment in the Tox21 HCT-116 p53 Agonism Beta-lactamase Assay, Phase 2 (AID 2283591);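 note: compound exposure lasted 16 h at 37 °C; actives lower the ATP signal meaning cytotoxicity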
Summary of the method: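 HCT-116 p53-bla cells (4000/well) rested 5 h at 37C, then received compounds in DMSO (217-fold dilution) for 16 h at 37C, 5% CO2. After the CCF4 read, CellTiter-Glo was added; ATP luminescence was read after 30 min at room temperature.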

[2] = target: Cellular tumor antigen p53 (Homo sapiens) (UniProt P04637); assay: TOX21_p53_BLA_p2_ratio: Tox21 HCT-116 p53 Agonism Beta-lactamase Assay, Ratio, Phase 2 (AID 2283592)
Sequence of Cellular tumor antigen p53 (Homo sapiens) (P04637 whole entry, looked up): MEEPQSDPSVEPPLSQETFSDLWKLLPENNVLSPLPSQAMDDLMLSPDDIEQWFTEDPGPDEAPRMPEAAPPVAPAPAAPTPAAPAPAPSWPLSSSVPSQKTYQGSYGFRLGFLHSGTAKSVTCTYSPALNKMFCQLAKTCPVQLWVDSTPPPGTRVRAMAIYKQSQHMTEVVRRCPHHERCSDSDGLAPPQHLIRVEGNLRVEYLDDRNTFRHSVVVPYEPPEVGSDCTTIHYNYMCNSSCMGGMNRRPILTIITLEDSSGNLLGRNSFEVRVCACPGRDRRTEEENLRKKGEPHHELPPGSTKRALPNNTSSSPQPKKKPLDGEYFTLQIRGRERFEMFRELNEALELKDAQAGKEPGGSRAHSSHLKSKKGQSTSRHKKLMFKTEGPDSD
Summary of the method: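 DMSO-normalized, positive-direction endpoint derived from the 460 nm/530 nm FRET ratio in HCT116 p53 beta-lactamase reporter cells exposed 16 h at 37C and loaded with CCF4-AM for 2 h.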

[3] = TOX21_p53_BLA_p3_viability: Viability Assessment in the Tox21 HCT-116 p53 Agonism Beta-lactamase Assay, Phase 3 (AID 2283593);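 note: cells exposed to compound for 16 h before reading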
Summary of the method: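 HCT-116 cells (4000/well) rested 5 h at 37C, then got DMSO compounds by pin tool (217-fold dilution) for 16 h at 37C, 5% CO2. After the bla read, CellTiter-Glo was added and luminescence read at 30 min, room temperature.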

[4] = target: Cellular tumor antigen p53 (Homo sapiens) (UniProt P04637); assay: TOX21_p53_BLA_p3_ratio: Tox21 HCT-116 p53 Agonism Beta-lactamase Assay, Ratio, Phase 3 (AID 2283596)
Summary of the method: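 Cells were seeded at 4000/well, rested 5 h at 37C, then dosed with DMSO compound solutions (217-fold dilution) for 16 h. CCF4-AM substrate was loaded for 2 h at room temperature, and the 460/530 nm emission ratio was fitted for gain of signal versus DMSO.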

[5] = TOX21_p53_BLA_p4_viability: Viability Assessment in the Tox21 HCT-116 p53 Agonism Beta-lactamase Assay, Phase 4 (AID 2283597);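 note: hits lower the luminescence signal meaning cytotoxicity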
Summary of the method: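 In this multiplexed secondary endpoint, HCT116 cells (4000 per well, compound at 5 h, 16 h treatment) received CellTiter-Glo after the beta-lactamase read. Luminescence after 30 min RT reflects ATP, and falling signal marks cytotoxicity.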

[6] = target: Cellular tumor antigen p53 (Homo sapiens) (UniProt P04637); assay: TOX21_p53_BLA_p4_ratio: Tox21 HCT-116 p53 Agonism Beta-lactamase Assay, Ratio, Phase 4 (AID 2283601)
Summary of the method: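 HCT116 cells carrying an inducible beta-lactamase reporter were plated at 4000 cells/well, rested 5 h, then exposed to compounds in DMSO (217-fold dilution) for 16 h at 37C. CCF4-AM substrate was loaded 2 h at room temperature; 460/530 nm emission ratio scored gain-of-signal versus DMSO.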

[7] = target: Cellular tumor antigen p53 (Homo sapiens) (UniProt P04637); assay: TOX21_p53_BLA_p5_ratio: Tox21 HCT-116 p53 Agonism Beta-lactamase Assay, Ratio, Phase 5 (AID 2283599)
Summary of the method: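 HCT-116 cells carrying a p53-inducible beta-lactamase reporter were seeded at 4000 cells/well and dosed after 5 h with compound in DMSO (217-fold dilution). After 16 h at 37C, CCF4-AM substrate was added for 2 h, and the 460/530 nm emission ratio was scored as gain-of-signal versus DMSO.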

[8] = TOX21_p53_BLA_p5_viability: Viability Assessment in the Tox21 HCT-116 p53 Agonism Beta-lactamase Assay, Phase 5 (AID 2283600)
Summary of the method: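 Here cell health was gauged by ATP levels in wells holding 4000 cells, each treated 16 h with DMSO-delivered compounds at 217-fold dilution; reduced luminescence marked toxicity.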

[9] = CCTE_Deisenroth_DEVTOX-GLR_legacy_CellCount: (Legacy) Viability Assessment in CCTE's DevTox GLR-Endo Assay, Deisenroth Lab (AID 2284331; active = hit-call score of the fitted dose curve at least 0.9, where 1 is the maximum; inactive = score below 0.9); conditions: actives raise or lower the signal
Summary of the method: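 Human pluripotent RUES2-GLR cells differentiated 48 h with two 24-h-interval exposures, 10-point 1 nM–200 uM series, 0.2% DMSO. Fixed nuclei counted by high-content imaging (5 fields/well); bidirectional fit vs DMSO, n≥4.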

[10] = test system: SRY-box transcription factor 17 (SOX17) Protein Expression, Deisenroth Lab, SOX17 (gene 64321); assay: CCTE_Deisenroth_DEVTOX-GLR_legacy_Sox17: (Legacy) CCTE's DevTox GLR-Endo Assay Evaluation of SRY-box transcription factor 17 (SOX17) Protein Expression, Deisenroth Lab (AID 2284341; active = hit-call score of the fitted dose curve at least 0.9, where 1 is the maximum; inactive = score below 0.9); conditions: actives raise or lower the signal
Summary of the method: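 RUES2-GLR human pluripotent cells differentiated toward endoderm for 48 h, dosed twice at 24 h intervals (1 nM–200 uM, 10 points). Imaging gives % SOX17+ cells (intensity >5x BMAD above pluripotent control median); bidirectional fit versus 0.2% DMSO.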

[11] = test system: SRY-box transcription factor 2 (SOX2) Protein Expression, Deisenroth Lab, SOX2 (gene 6657); assay: CCTE_Deisenroth_DEVTOX-GLR_legacy_Sox2: (Legacy) CCTE's DevTox GLR-Endo Assay Evaluation of SRY-box transcription factor 2 (SOX2) Protein Expression, Deisenroth Lab (AID 2284346; active = hit-call score of the fitted dose curve at least 0.9, where 1 is the maximum; inactive = score below 0.9)
Summary of the method: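 Two exposures, 24 h apart, during 48 h defined-media differentiation of seeded RUES2-GLR cells; nuclei-stained cells imaged. Sox2 positivity called at 5x BMAD above endoderm control median, DMSO median subtracted.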

[12] = test system: SRY-box transcription factor 2 (SOX2) Protein Expression, Deisenroth Lab, SOX2 (gene 6657); assay: CCTE_Deisenroth_DEVTOX-GLR_Endo_SOX2: CCTE's DevTox GLR-Endo Assay Evaluation of SRY-box transcription factor 2 (SOX2) Protein Expression, Deisenroth Lab (AID 2284412)
Summary of the method: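 Endpoint is percent SOX2-positive cells (SOX2+ count/total cells) minus 0.2% DMSO control, from high-content imaging of fixed, nuclear-stained RUES2-GLR cells. Dosing twice at 24 h intervals over 48 h differentiation, 1 nM–200 uM in 10 points.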

[13] = test system: SRY-box transcription factor 17 (SOX17) Protein Expression, Deisenroth Lab, SOX17 (gene 64321); assay: CCTE_Deisenroth_DEVTOX-GLR_Endo_SOX17: CCTE's DevTox GLR-Endo Assay Evaluation of SRY-box transcription factor 17 (SOX17) Protein Expression, Deisenroth Lab (AID 2284413; active = hit-call score of the fitted dose curve at least 0.9, where 1 is the maximum; inactive = score below 0.9)
Summary of the method: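 Fluorescent microscopy of a SOX17 reporter in RUES2-GLR pluripotent cells scored endoderm differentiation after 48 h and two 24-h-spaced exposures. Values are percent change in SOX17+ population against 0.2% DMSO, n=4 experimental replicates.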

[14] = test system: Brachyury (BRA) Protein Expression, TBXT (gene 6862); assay: CCTE_Deisenroth_DEVTOX-GLR_Endo_BRA: CCTE's DevTox GLR-Endo Assay Evaluation of Brachyury (BRA) Protein Expression, Deisenroth Lab (AID 2284417; active = hit-call score of the fitted dose curve at least 0.9, where 1 is the maximum; inactive = score below 0.9)
Summary of the method: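 RUES2-GLR pluripotent cells differentiated 48 h with two chemical exposures 24 h apart, 10-point range 1 nM - 200 uM. Percentage of BRA+ cells per total count by high-content imaging, minus 0.2% DMSO control.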

[15] = CCTE_Deisenroth_DEVTOX-GLR_Endo_CellCount: Viability Assessment in CCTE's DevTox GLR-Endo Assay, Deisenroth Lab (AID 2284420; active = hit-call score of the fitted dose curve at least 0.9, where 1 is the maximum; inactive = score below 0.9)
Summary of the method: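 Measured 48 h after dosing: fluorescent nuclei counted by imaging in human RUES2-GLR cells under defined differentiation media, tested at 1 nM - 200 uM. Values are percent cell-count change relative to 0.2% DMSO.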

[16] = test system: SRY-box transcription factor 2 (SOX2) Protein Expression, Deisenroth Lab, SOX2 (gene 6657); assay: CCTE_Deisenroth_DEVTOX-GLR_Pluri_SOX2: CCTE's DevTox GLR-Pluri Assay Evaluation of SRY-box transcription factor 2 (SOX2) Protein Expression, Deisenroth Lab (AID 2284428; active = hit-call score of the fitted dose curve at least 0.9, where 1 is the maximum; inactive = score below 0.9)
Summary of the method: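 Percent SOX2+ RUES2-GLR cells, determined by fluorescence microscopy after 48 h and two 24-h-interval chemical exposures spanning 1 nM–200 uM, served as the endpoint. Values are expressed relative to 0.2% DMSO; total cell counts assessed viability.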

[17] = test system: Brachyury (BRA) Protein Expression, Deisenroth Lab, TBXT (gene 6862); assay: CCTE_Deisenroth_DEVTOX-GLR_Pluri_BRA: CCTE's DevTox GLR-Pluri Assay Evaluation of Brachyury (BRA) Protein Expression, Deisenroth Lab (AID 2284429)
Summary of the method: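 Mesoderm readout after 48 h differentiation of human RUES2-GLR cells, dosed twice (24-h intervals) at 1 nM - 200 uM. BRA+ frequency from fluorescence imaging of fixed, nuclear-stained cells, DMSO-corrected.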

[18] = CCTE_Deisenroth_DEVTOX-GLR_Pluri_CellCount: Viability Assessment in CCTE's DevTox GLR-Pluri Assay Evaluation of Total Cell Counts, Deisenroth Lab (AID 2284430; active = hit-call score of the fitted dose curve at least 0.9, where 1 is the maximum; inactive = score below 0.9)
Summary of the method: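 Cytotoxicity readout: fluorescent nuclei counts by high-content imaging, expressed as percent change relative to 0.2% DMSO. Human RUES2-GLR pluripotent line differentiated 48 h, dosed twice at 24-h intervals across 1 nM - 200 uM (10 points).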

Measured: AC50

O=C(c1ccccc1O)c1ccccc1O
inactive: [1] | [2] | [3] | [4] | [5] | [6]

O=C(O)CCCCCC(=O)O
inactive: [1] | [2] | [3] | [4] | [5] | [6]

C[N+]1(C)[C@@H]2CC(OC(=O)C(O)(c3cccs3)c3cccs3)C[C@H]1[C@@H]1O[C@@H]12 (stereo partly specified)
inactive: [1] | [2] | [3] | [4] | [5] | [6]

CC(=O)Oc1ccc(C(=C2CCCCC2)c2ccc(OC(C)=O)cc2)cc1
inactive: [1] | [2] | [3] | [4] | [5] | [6]

CCn1cc(C(=O)O)c(=O)c2cnc(N3CCCC3)nc21
inactive: [1] | [2] | [3] | [4] | [7] | [8]

COc1cc(C(=O)NCc2ccc(OCCN(C)C)cc2)cc(OC)c1OC
inactive: [1] | [2] | [3] | [4] | [7] | [8] | [6]

CC(C)(c1ccc(Oc2ccc3c(c2)C(=O)OC3=O)cc1)c1ccc(Oc2ccc3c(c2)C(=O)OC3=O)cc1
inactive: [1] | [2] | [3] | [4] | [7]

CCCCCCCCCCCCCCCCCC(=O)[O][Al]
inactive: [1] | [2] | [3] | [4] | [7] | [8] | [6]

CC(C)(C)OC(=O)c1ccccc1C(=O)O
inactive: [1] | [2] | [3] | [4] | [7] | [8]

COC(=O)c1ccccc1Cl
inactive: [1] | [2] | [3] | [4] | [7] | [8]

O=C1C(O)=C(O)C(=O)C(O)=C1O
inactive: [1] | [2] | [3] | [4] | [7] | [8]

CC(Cl)=CCCl
inactive: [1] | [2] | [3] | [4] | [5] | [6]

COc1cc(Cc2cnc(N)nc2N)cc(OC)c1OC
inactive: [1] | [2] | [3] | [4] | [7] | [8]

Cc1nc2sccn2c(=O)c1CCN1CCC(=C(c2ccc(F)cc2)c2ccc(F)cc2)CC1
active: [1] 37.8 µM | [2] 36.5 µM | [3] 8.52 µM | [5] 23 µM | [9] 9.28 µM | [10] 11 µM | [11] 8.41 µM | [12] 20.4 µM | [13] 11 µM | [14] 17.7 µM | [15] 9.15 µM | [16] 16.9 µM | [17] 24.1 µM | [18] 9.92 µM
inactive: [4] | [6]

C[C@@H](O)[C@H]1C(=O)N2C(C(=O)[O-])=C(SC3Cn4cnc[n+]4C3)[C@H](C)[C@H]12 (stereo partly specified)
inactive: [1] | [2] | [3] | [4] | [7] | [8]
